According to PubChem BioAssay AID1159580 (chemical genetic matrix, 2015):
Screen size: about 5,500 compounds; about 2,000 (36%) were called active. About 18% were inconclusive and are not listed. Cut-off read from the data, not from the text of the source: active = normalized growth mostly below about 0.91 (no sharp cut-off); inconclusive = no clear call, values can overlap the other calls; inactive = mostly above about 0.92. This is one part of the list.

Test: chemical genetic growth profiling, strain panel (AID 1159580);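 note: tested at 20 µM; growth read once vehicle control cultures reached saturation at 30 °C; 1 = growth at the plate median or of vehicle wells; lower values mean less growth of the strain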
Details: growth OD

Measured: normalized growth

C=NC(C(=O)NC1C(=O)N2C1SC(C)(C)C2C(=O)O)c1ccccc1 (configuration not stated)
inactive: S. cerevisiae deletion strains, locus YJR075W, strain HOC1, hits give low values 0.991 | S. cerevisiae deletion strains, locus YKL009W, strain mrt4, hits give low values 1.02 | S. cerevisiae deletion strains, locus YKL068W, hits give low values 1.02 | S. cerevisiae deletion strains, locus YKL085W, strain MDH1 (second series), hits give low values 1.04 | S. cerevisiae deletion strains, locus YKL085W, strain MDH1, hits give low values 1.04 | S. cerevisiae deletion strains, locus YKL160W, strain elf1, hits give low values 0.98 | S. cerevisiae deletion strains, locus YKL190W, strain CNB1, hits give low values 1.01 | S. cerevisiae deletion strains, locus YKR001C, strain vps1, hits give low values 1.02 | S. cerevisiae deletion strains, locus YKR026C, strain gcn3, hits give low values 0.999 | S. cerevisiae deletion strains, locus YKR091W, strain srl3, hits give low values 0.999 | S. cerevisiae deletion strains, locus YLL001W, strain dnm1, hits give low values 0.943 | S. cerevisiae deletion strains, locus YLL026W, hits give low values 1.01 | S. cerevisiae deletion strains, locus YLL041C, strain sdh2, hits give low values 0.996 | S. cerevisiae deletion strains, locus YLR027C, strain aat2, hits give low values 1.02 | S. cerevisiae deletion strains, locus YLR039C, strain RIC1, hits give low values 1.03 | S. cerevisiae deletion strains, locus YLR058C, strain SHM2, hits give low values 1.01 | S. cerevisiae deletion strains, locus YLR102C, strain apc9, hits give low values 1.02 | S. cerevisiae deletion strains, locus YLR113W, strain HOG1, hits give low values 1.01 | S. cerevisiae deletion strains, locus YLR221C, strain rsa3, hits give low values 1.06 | S. cerevisiae deletion strains, locus YLR258W, strain gsy2, hits give low values 1.01 | S. cerevisiae deletion strains, locus YLR262C, strain YPT6 (second series), hits give low values 1.01 | S. cerevisiae deletion strains, locus YLR262C, strain YPT6, hits give low values 1.06 | S. cerevisiae deletion strains, locus YLR268W, strain sec22, hits give low values 1.01 | S. cerevisiae deletion strains, locus YLR320W, strain mms22, hits give low values 1.07 | S. cerevisiae deletion strains, locus YLR330W, strain CHS5, hits give low values 1.01 | S. cerevisiae deletion strains, locus YLR342W, strain FKS1 (second series), hits give low values 1.03 | S. cerevisiae deletion strains, locus YLR342W, strain FKS1, hits give low values 1.02 | S. cerevisiae deletion strains, locus YLR357W, strain rsc2, hits give low values 0.912 | S. cerevisiae deletion strains, locus YLR370C, strain arc18, hits give low values 1.01 | S. cerevisiae deletion strains, locus YLR371W, strain rom2, hits give low values 1.02 | S. cerevisiae deletion strains, locus YLR384C, strain iki3, hits give low values 0.999 | S. cerevisiae deletion strains, locus YLR418C, strain cdc73, hits give low values 1.02 | S. cerevisiae deletion strains, locus YML016C, strain PPZ1, hits give low values 1.01 | S. cerevisiae deletion strains, locus YML032C, strain rad52, hits give low values 1.02 | S. cerevisiae deletion strains, locus YML120C, strain ndi1, hits give low values 0.972 | S. cerevisiae deletion strains, locus YML124C, strain tub3, hits give low values 1.01 | S. cerevisiae deletion strains, locus YMR058W, strain fet3, hits give low values 0.987 | S. cerevisiae deletion strains, locus YMR078C, strain ctf18, hits give low values 1.01 | S. cerevisiae deletion strains, locus YMR125W, strain sto1, hits give low values 0.929 | S. cerevisiae deletion strains, locus YMR129W, hits give low values 1 | S. cerevisiae deletion strains, locus YMR205C, strain PFK2, hits give low values 0.982 | S. cerevisiae deletion strains, locus YMR223W, strain ubp8, hits give low values 1.02 | S. cerevisiae deletion strains, locus YMR231W, strain pep5, hits give low values 1.01 | S. cerevisiae deletion strains, locus YMR263W, strain SAP30, hits give low values 1.01 | S. cerevisiae deletion strains, locus YMR307W, strain GAS1, hits give low values 0.993 | S. cerevisiae deletion strains, locus YNL067W, strain RPL9B, hits give low values 0.996 | S. cerevisiae deletion strains, locus YNL071W, strain lat1, hits give low values 0.998 | S. cerevisiae deletion strains, locus YNL128W, strain TEP1, hits give low values 1 | S. cerevisiae deletion strains, locus YNL153C, strain GIM3, hits give low values 1.01 | S. cerevisiae deletion strains, locus YNL183C, strain NPR1, hits give low values 0.944 | S. cerevisiae deletion strains, locus YNL209W, strain ssb2, hits give low values 0.994 | S. cerevisiae deletion strains, locus YNL233W, strain BNI4, hits give low values 1.02 | S. cerevisiae deletion strains, locus YNL248C, strain rpa49, hits give low values 0.975 | S. cerevisiae deletion strains, locus YNL250W, strain rad50, hits give low values 1.01 | S. cerevisiae deletion strains, locus YNL271C, strain bni1, hits give low values 1.02 | S. cerevisiae deletion strains, locus YNL298W, strain CLA4, hits give low values 1.02 | S. cerevisiae deletion strains, locus YNL307C, strain MCK1, hits give low values 1.02 | S. cerevisiae deletion strains, locus YNL322C, strain KRE1 (second series), hits give low values 0.991 | S. cerevisiae deletion strains, locus YNL322C, strain KRE1, hits give low values 1.01 | S. cerevisiae deletion strains, locus YNR049C, strain mso1, hits give low values 0.998 | S. cerevisiae deletion strains, locus YNR052C, strain pop2, hits give low values 1.02 | S. cerevisiae deletion strains, locus YOL006C, strain TOP1, hits give low values 1.05 | S. cerevisiae deletion strains, locus YOL012C, strain htz1 0.974 | S. cerevisiae deletion strains, locus YOL147C, strain pex11, hits give low values 1.01 | S. cerevisiae deletion strains, locus YOR001W, strain rrp6, hits give low values 1.03 | S. cerevisiae deletion strains, locus YOR061W, strain CKA2, hits give low values 1.02 | S. cerevisiae deletion strains, locus YOR069W, strain VPS5, hits give low values 1.01 | S. cerevisiae deletion strains, locus YOR070C, strain gyp1, hits give low values 1.03 | S. cerevisiae deletion strains, locus YOR080W, strain dia2, hits give low values 1 | S. cerevisiae deletion strains, locus YOR083W, strain WHI5, hits give low values 0.989 | S. cerevisiae deletion strains, locus YOR106W, strain vam3, hits give low values 0.947 | S. cerevisiae deletion strains, locus YOR136W, strain idh2, hits give low values 1.02 | S. cerevisiae deletion strains, locus YOR144C, strain elg1, hits give low values 1.01 | S. cerevisiae deletion strains, locus YOR184W, strain ser1, hits give low values 1.05 | S. cerevisiae deletion strains, locus YOR231W, strain MKK1, hits give low values 1 | S. cerevisiae deletion strains, locus YOR265W, strain rbl2, hits give low values 1 | S. cerevisiae deletion strains, locus YOR270C, strain vph1, hits give low values 0.993 | S. cerevisiae deletion strains, locus YOR290C, strain snf2, hits give low values 0.95 | S. cerevisiae deletion strains, locus YOR316C, strain cot1, hits give low values 1.01 | S. cerevisiae deletion strains, locus YPL051W, strain arl3, hits give low values 1 | S. cerevisiae deletion strains, locus YPL055C, strain LGE1, hits give low values 1.02 | S. cerevisiae deletion strains, locus YPL078C, strain atp4, hits give low values 0.957 | S. cerevisiae deletion strains, locus YPL106C, strain sse1, hits give low values 0.983 | S. cerevisiae deletion strains, locus YPL240C, strain hsp82, hits give low values 1.01 | S. cerevisiae deletion strains, locus YPL241C, strain CIN2, hits give low values 1.01 | S. cerevisiae deletion strains, locus YPL256C, strain CLN2, hits give low values 0.994 | S. cerevisiae deletion strains, locus YPR119W, strain clb2, hits give low values 1 | S. cerevisiae deletion strains, locus YPR141C, strain kar3, hits give low values 1.01 | S. cerevisiae deletion strains, locus YPR163C, strain tif3, hits give low values 1.02 | S. cerevisiae deletion strains, locus YPR167C, strain met16, hits give low values 1.02 | S. cerevisiae deletion strains, strain wtn01, hits give low values 1.01 | S. cerevisiae strains, strain wild type, hits give low values 1.01
